Data reported in PubChem BioAssay AID1159580 (chemical genetic matrix, 2015).
Out of some 5,500 compounds screened, about 2,000 (36%) were called active. Not shown: some 18% with an inconclusive outcome. Rule as the data show it: active = normalized growth mostly below about 0.91 (no sharp cut-off); inconclusive = no clear call, values can overlap the other calls; inactive = mostly above about 0.92. This is one part of the list.

Test: chemical genetic growth profiling, strain panel (AID 1159580);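 also: tested at 20 µM; growth read once vehicle control cultures reached saturation at 30 °C; 1 = growth at the plate median or of vehicle wells; lower values mean less growth of the strain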
Conditions: growth OD
[1] = S. cerevisiae deletion strains, locus YDR150W, strain NUM1, active compounds read low
[2] = S. cerevisiae deletion strains, locus YJR075W, strain HOC1, active compounds read low
[3] = S. cerevisiae deletion strains, locus YMR263W, strain SAP30, active compounds read low
[4] = S. cerevisiae deletion strains, locus YNL128W, strain TEP1, active compounds read low
[5] = S. cerevisiae deletion strains, locus YNL153C, strain GIM3, active compounds read low
[6] = S. cerevisiae deletion strains, locus YNL322C, strain KRE1, active compounds read low

Measured: normalized growth

O=C(O)CCCCCC[C@H]1C(=O)NC(=O)N1CC[C@@H](O)C1CCCCC1
inactive: S. cerevisiae deletion strains, locus YAL040C, strain CLN3, active compounds read low 0.969 | S. cerevisiae deletion strains, locus YCL061C, strain MRC1 (second series), active compounds read low 0.985 | [1] 0.996 | S. cerevisiae deletion strains, locus YDR363W, strain ESC2, active compounds read low 0.985 | S. cerevisiae deletion strains, locus YER002W, strain NOP16, active compounds read low 0.936 | S. cerevisiae deletion strains, locus YGR229C, strain SMI1, active compounds read low 0.999 | [2] 0.996 | [3] 0.993 | S. cerevisiae deletion strains, locus YMR307W, strain GAS1, active compounds read low 1 | [4] 0.942 | [5] 0.971 | S. cerevisiae deletion strains, locus YNL175C, strain NOP13, active compounds read low 0.987 | S. cerevisiae deletion strains, locus YNL197C, strain WHI3, active compounds read low 0.962 | S. cerevisiae deletion strains, locus YNL224C, strain SQS1, active compounds read low 0.982 | [6] 0.99 | S. cerevisiae deletion strains, locus YOR083W, strain WHI5 (second series), active compounds read low 0.985

COc1ccccc1C1OC(=O)CC1C(=O)O (stereo not given)
inactive: S. cerevisiae deletion strains, locus YBR229C, strain ROT2, active compounds read low 1.02 | S. cerevisiae deletion strains, locus YCL061C, strain MRC1, active compounds read low 0.989 | S. cerevisiae deletion strains, locus YDL101C, strain DUN1, active compounds read low 1 | S. cerevisiae deletion strains, locus YDL134C, strain PPH21, active compounds read low 1.03 | [1] 0.947 | S. cerevisiae deletion strains, locus YEL061C, strain CIN8, active compounds read low 1 | S. cerevisiae deletion strains, locus YGR078C, strain PAC10, active compounds read low 0.987 | S. cerevisiae deletion strains, locus YHR030C, strain SLT2, active compounds read low 0.963 | S. cerevisiae deletion strains, locus YHR087W, strain rtc3, active compounds read low 1.03 | S. cerevisiae deletion strains, locus YJL187C, strain SWE1, active compounds read low 1.01 | S. cerevisiae deletion strains, locus YJR043C, strain POL32, active compounds read low 0.98 | [2] 0.986 | S. cerevisiae deletion strains, locus YLR039C, strain RIC1, active compounds read low 1.02 | S. cerevisiae deletion strains, locus YLR058C, strain SHM2 (second series), active compounds read low 1.01 | S. cerevisiae deletion strains, locus YLR085C, strain ARP6, active compounds read low 1.02 | S. cerevisiae deletion strains, locus YLR262C, strain YPT6, active compounds read low 1.02 | S. cerevisiae deletion strains, locus YML094W, strain GIM5, active compounds read low 1.02 | S. cerevisiae deletion strains, locus YMR219W, strain ESC1, active compounds read low 1.01 | [3] 0.968 | [4] 1.02 | [5] 1 | S. cerevisiae deletion strains, locus YNL298W, strain CLA4 (second series), active compounds read low 0.998 | [6] 0.999 | S. cerevisiae deletion strains, locus YNR030W, strain Alg12, active compounds read low 1.01 | S. cerevisiae deletion strains, locus YOL006C, strain TOP1, active compounds read low 1.07 | S. cerevisiae deletion strains, locus YPL055C, strain LGE1, active compounds read low 0.955 | S. cerevisiae deletion strains, locus YPL241C, strain CIN2, active compounds read low 0.989 | S. cerevisiae deletion strains, locus YPR135W, strain CTF4, active compounds read low 1.02 | S. cerevisiae strains, strain wild type, active compounds read low 1.02
